# Measured values taken from PubChem BioAssay AID2314 (National Center for Advancing Translational Sciences (NCATS), 2010).
# Hit rate of the full screen: of about 300,000 compounds, about 37,000 (12%) were called active. Many of the other results were omitted from the sample, so actives are more common in it than they were. A number with no mark means an inactive call. No stated cut-off is given here; in the data, active means max response mostly above about 13% (no sharp cut-off); inactive means mostly below about 14%.
# Assay: Cycloheximide Counterscreen for Small Molecule Inhibitors of Shiga Toxin; further: read at 38.3 µM for the half of the compounds with a filed dose; 0% is about no effect
# Conditions: cell reporter, cycloheximide protein synthesis inhibition counterscreen; active compounds read high
row,Compound,max response
1,COC(=O)c1ccccc1NC(=O)CSc1nc2c(c(=O)[nH]1)CCC2,-0.834%
2,OCCCN1c2ccccc2Nc2nnc(-c3ccccc3)cc21,36.8% (active)
3,COc1ccccc1C1C(C#N)=C(N)Oc2c1c(-c1ccccc1)nn2-c1ccccc1 (stereo not given),10.5%
4,CC(C)c1ccc(OCC(=O)N2CCN(C)CC2)c(Br)c1,11.3% (active)
5,O=C(NCCc1ccccc1)C1CCC(Cn2c(=O)c3ccccc3n(Cc3cccnc3)c2=O)CC1 (stereo not given),-1.63%
6,Cn1c(CN2CCOCC2)nc2cc(NC(=O)c3ccc(Cl)cc3)ccc21,32.5% (active)
7,COC(=O)c1ccc(OCC(=O)NC(C)(C)C)cc1,31.4% (active)
8,COc1ccc2ccccc2c1CNc1nnnn1C,-2.6%
9,Brc1cccc(-c2nnc3n2CCC3)c1,-1.45%
10,CCOc1ccc(NC(=S)N2CCCCCC2)cc1,26.7%
11,Cc1ccc(OCC(=O)NCCCNC(=O)c2cccnc2)cc1C,-4.42%
12,CC(C)c1ccc(NC2CCCN(C(=O)c3ccncc3)C2)cc1 (stereo not given),-4.01%
13,O=C(CCN1c2ccccc2Sc2ccccc21)Nc1ccccc1,9.13%
14,COc1ccc(CNc2cc(C)cc(C)c2)cc1OC,-1.54%
15,CCNc1nc(NCC)nc(N/N=C/c2ccc(O)c(OC)c2)n1,7.49%
16,CN(C)CCCN(C(=O)c1ccc(S(=O)(=O)N2CCCCCC2)cc1)c1nc2ccc(Br)cc2s1,11.5% (active)
17,COC(=O)CSc1nnc(-c2cccnc2)o1,12.2%
18,COc1ccc(/C=C(\C#N)c2c[nH]c3ccccc23)cc1,47.7% (active)
19,Cc1ccc(-c2nc(COC(=O)c3c(C)noc3C)cs2)cc1,73.1% (active)
20,Cc1ccnc(NC(=O)c2ccoc2C)c1,35.7% (active)
21,CC(C)C(=O)OCC(=O)Nc1ccc2c(c1)CCC2,2.17%
22,Cc1ccccc1-c1nc(CS(=O)(=O)CC(=O)NC(C)c2ccccc2)c(C)o1 (stereo not given),1.09%
23,CCCCc1ccc(NC(=S)N2CCCC(CO)C2)cc1 (stereo not given),39.3% (active)
24,Nc1nc(NCC(=O)O)nc(N2CCCCCC2)c1[N+](=O)[O-],-3.03%

row,Compound,max response
1,O=C(Nc1ccccc1)O/N=C1/CCCc2occc21,19.6% (active)
2,O=C(CC1SC(=Nc2ccccc2)N(Cc2ccccn2)C1=O)Nc1cccc(Cl)c1 (stereo not given),14.9% (active)
3,N#Cc1cc([N+](=O)[O-])ccc1Oc1cccc(/C=N/NC(=O)c2ccc(Cl)cc2)c1,-2.97%
4,CCc1ccccc1NC(=O)[C@@H]1CCC(=O)N1C1OC(=O)c2c1ccc(OC)c2OC (stereo not given in full),-2.07%
5,CCN(c1ccccc1)S(=O)(=O)c1ccc(NC(=O)C(C)(C)C)cc1,-3.17%
6,Cc1ccc(NC2CCCN(C(=O)CCC3(C)CC3)C2)cc1C (stereo not given),10.8%
7,NNC(=O)c1ccc(Cl)cc1Cl,9.54%
8,COc1ccc(NC(=O)c2sc(N3CCOCC3)nc2-c2ccccc2)c(OC)c1,-2.89%
9,C[C@@H](O)[C@@H]1NC(=O)[C@H](CCCCN)NC(=O)[C@H](Cc2c[nH]c3ccccc23)NC(=O)[C@H](Cc2ccccc2)NC(=O)[C@H](Cc2ccccc2)NC(=O)[C@H](CC(N)=O)NC(=O)[C@H](CCCCN)NC(=O)[C@@H](NC(=O)[C@@H]2CCCN2)CSSC[C@@H](C(=O)N[C@@H](CCCCN)C(=O)O)NC(=O)[C@H](CO)NC(=O)[C@H](CO)NC(=O)[C@H](Cc2ccccc2)NC1=O,-1.5%
10,Cc1ccc(S(=O)(=O)NCCC(=O)Nc2ccc(C)c(Cl)c2)cc1C,-4.03%
11,COc1ccc(NC(=O)CC2C(=O)NC3CCCCC3N2C(=O)c2ccc(F)cc2)cc1 (stereo not given),-1.58%
12,COc1ccc(NC(=O)c2cccc3c2C(=O)N(CC2CCCO2)C3)cc1OC (stereo not given),1.17%
13,COCCNC(=O)c1ccccc1-c1nc(-c2ccccc2Cl)no1,28.8%
14,N#Cc1ccccc1S(=O)(=O)N1CCN(C(=O)c2cc(-c3ccccc3)nn2-c2ccccc2)CC1,-0.928%
15,O=C1CC(Sc2ncn[nH]2)C(=O)N1c1ccccc1 (stereo not given),-3.41%
16,Cc1cccc(NC(=O)/C=C/c2ccc3c(c2)OCO3)n1,64.4% (active)
17,COc1ccccc1OCc1nnc(SCC(N)=O)n1-c1ccccc1,7.05%
18,O=C1c2cccc(OCC(=O)N3N=C(c4cccs4)CC3c3ccc(F)cc3)c2CCN1Cc1ccccc1 (stereo not given),4.05%
19,O=C(Cc1ccc(S(=O)(=O)N2CCCC2)s1)NC1CCCCCC1,0.894%
20,Cc1ccc(-n2c(SCC(=O)Nc3ccc4c(c3)OCO4)nnc2-c2ccoc2C)cc1,-6.42%
21,Cc1cccc(C(=O)NNC(=O)c2cccc([N+](=O)[O-])c2)c1,0.787%
22,Cc1nc2ccccc2nc1N/N=C/c1ccc(O)cc1O,25% (active)
23,COc1ccccc1C(=O)NC(=S)Nc1ccccc1N1CCCCC1,18.9% (active)
24,COc1ccc(NC(=O)c2cnc(NS(=O)(=O)c3ccccc3)nc2)cc1,-2.55%

row,Compound,max response
1,Nc1ccc2nn(-c3ccc(Cl)cc3)nc2c1,39.4% (active)
2,O=C(NCc1ccccc1)c1ccc(S(=O)(=O)Nc2cccc(C(F)(F)F)c2)cc1,2.15%
3,O=C(NCc1ccco1)c1nn2cccnc2c1Cl,7.86%
4,COCc1ccc(C(=O)N2CCc3c([nH]c4ccccc34)C2c2ccccn2)s1 (stereo not given),-4.02%
5,CCOC(=O)c1ccc(CS(=O)c2ccc(Cl)cc2)o1 (stereo not given),25.3% (active)
6,CCOc1ccc(CC(=O)NC2CCN(Cc3ccccc3)CC2)cc1,4.32%
7,CCc1nc2sc(C(=O)O)c(N)c2c2c1CCCC2,-1.77%
8,COc1cccc(NC(=O)C(C)Oc2ccccc2)c1 (stereo not given),4.2%
9,COc1ccccc1Nc1cc(C(=O)NCCCN(C)C2CCCCC2)c2ccccc2n1,-15.5%
10,Cc1cccc(C)c1N1C(=O)CN(Cc2ccccc2)C1=S,-2.32%
11,O=C(Nc1nnc(C2CC2)s1)C1=NN(C2CCS(=O)(=O)C2)C(=O)CC1 (stereo not given),-6.02%
12,CCn1cc(C(=O)NCCC(=O)NCCO)c(=O)c2cc3c(cc21)OCO3,-3.2%
13,C=CCN(c1ccc(Cl)cc1)S(=O)(=O)c1cccc(C(=O)OCC(=O)N(C)C)c1,-6.49%
14,CCCCNC(=O)C1CCC(=O)N1CCc1ccccc1 (stereo not given),-3.51%
15,CC1CCN(S(=O)(=O)c2ccc3c(ccn3CC(=O)O)c2)CC1,-6.07%
16,N[C@@H](Cc1ccccc1)C(=O)N1CCC(C(=O)NCC(=O)Nc2ccc(F)cc2)CC1,10.8%
17,COc1ccc(N(C)C(=O)C2CCN(S(=O)(=O)c3cccc4nsnc34)CC2)cc1,-1.67%
18,Cc1ccc(C(=O)NCC(=O)OCC(=O)NC2CCCCCCC2)cc1,-2.63%
19,Cc1ccc(-c2csc(-c3c[nH]c4ccccc34)n2)cc1,52.5% (active)
20,CN(C)S(=O)(=O)c1ccc(N2CCCC2)c(C(=O)Nc2cccc(F)c2)c1,-3.38%
21,O=C1Nc2cc(C(=O)N3CCN(c4ccc(F)cc4)CC3)ccc2NC1CSCc1cccc(F)c1 (stereo not given),2.89%
22,COc1cccc(CNC(=O)Cc2csc(Nc3nc(=S)[nH]c4ccccc34)n2)c1,10.3%
